From publication PMC10668032, “Altered binding affinity of SIX1-Q177R correlates with enhanced WNT5A and WNT pathway effector expression in Wilms tumor”
Over roughly 33,000 sequences, “e-score” has its median near -0.05; the highest 2% begin near 0.38. The list comes from a sample in which the highest values are over-represented; it also holds similar and randomly drawn sequences.

Target: T1, SIX1-Q177R homeodomain (human, UniProt Q15475 108-198, Q177R)
T1 sequence: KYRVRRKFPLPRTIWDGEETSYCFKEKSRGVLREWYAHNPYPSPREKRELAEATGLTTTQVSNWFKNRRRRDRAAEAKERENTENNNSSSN
Test: universal protein binding microarray; Universal all-10-mer PBM (8x60K, AMADID 030236), 300 nM GST-tagged protein, Alexa Fluor 488 anti-GST; buffer, salt, pH and temperature not stated (as in Berger); high values mean tight binding
Conditions: protein: ivt; tags: N-terminal GST; dsDNA, one strand shown
Summary of the method: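 GST-tagged homeodomains were made by in vitro transcription/translation and quantified by anti-GST western blot against a recombinant GST standard curve. They were applied in duplicate at 300 nM final concentration to universal 'all 10-mer' protein binding microarrays (8×60K format). Binding was quantified as 8-mer E-scores with the Universal PBM Analysis Suite.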

| Sequence | binding signal |
| --- | --- |
| GCGTGTTA | 0.387 ± 0.0267 E-score |
| AGAGCGTG | 0.189 ± 0.00653 E-score |
| CACGGTCA | 0.2431 ± 0.00219 E-score |
| ACCTACAC | 0.4302 ± 0.00419 E-score |
| ACGGGATC | 0.197 ± 0.0102 E-score |
| GGGTAAAC | 0.193 ± 0.00601 E-score |
| ATACCTCC | 0.231 ± 0.0309 E-score |
| ACCGGTAT | 0.212 ± 0.02 E-score |
| GACCCGCC | 0.18 ± 0.0248 E-score |
| AGGGTGTC | 0.4879 ± 0.00164 E-score |
| AGGGGTGC | 0.221 ± 0.0348 E-score |
| GCACCGAA | 0.156 ± 0.0137 E-score |
| AACAGTGT | 0.323 ± 0.0244 E-score |
| AGAAACAC | 0.408 ± 0.0147 E-score |
| ACCCCAAA | 0.205 ± 0.0372 E-score |
| ACTGATCC | 0.16 ± 0.00427 E-score |
| CCCCACGA | 0.1526 ± 0.000735 E-score |
| ACTGGGTG | 0.319 ± 0.0299 E-score |
| CGTGTGAC | 0.304 ± 0.0135 E-score |
| CGCCCGAC | 0.184 ± 0.0127 E-score |
| TATACACA | 0.169 ± 0.034 E-score |
| ATCGACAC | 0.436 ± 0.0239 E-score |
| AGGGTGTA | 0.475 ± 0.00846 E-score |

| Sequence | binding signal |
| --- | --- |
| CGAGTACA | 0.28 ± 0.0111 E-score |
| ACCGCACA | 0.232 ± 0.00335 E-score |
| AGTGTGTC | 0.283 ± 0.029 E-score |
| TCCCGACA | 0.155 ± 0.0127 E-score |
| CCCCCATA | 0.192 ± 0.0334 E-score |
| GCGAACAC | 0.4086 ± 0.0011 E-score |
| ATCAGACA | 0.204 ± 0.00355 E-score |
| AACACTAT | 0.295 ± 0.0435 E-score |
| CCGAACCC | 0.186 ± 0.0116 E-score |
| TCGGCACA | 0.217 ± 0.0118 E-score |
| CAGACACG | 0.353 ± 0.0179 E-score |
| CTACACAG | 0.161 ± 0.084 E-score |
| AATAGGGG | 0.171 ± 0.0238 E-score |
| GGGACACC | 0.478 ± 0.0106 E-score |
| CGGGGTGA | 0.166 ± 0.0603 E-score |
| GGGGGTCA | 0.313 ± 0.0364 E-score |
| CCGTGCAC | 0.198 ± 0.0196 E-score |
| CCACACCG | 0.363 ± 0.0269 E-score |
| CTTTGACA | 0.219 ± 0.022 E-score |
| ATACCCGC | 0.266 ± 0.0158 E-score |
| GTGTACTA | 0.438 ± 0.0127 E-score |
| AAAACACT | 0.301 ± 0.0568 E-score |
| GGGTACCC | 0.234 ± 0.00584 E-score |

| Sequence | binding signal |
| --- | --- |
| GCTTAACA | 0.171 ± 0.0194 E-score |
| AAGGGGTG | 0.227 ± 0.00304 E-score |
| CCCACACC | 0.39 ± 0.0401 E-score |
| GACTCCCC | 0.161 ± 0.0189 E-score |
| GCGCACAC | 0.289 ± 0.0303 E-score |
| GAGTACTC | 0.1739 ± 0.000948 E-score |
| ACCCCCAA | 0.312 ± 0.0125 E-score |
| AGTGTATC | 0.399 ± 0.0163 E-score |
| ACCCTGCT | 0.19 ± 0.00245 E-score |
| CCCCTCAA | 0.161 ± 0.0276 E-score |
| ACTCCGCG | 0.22 ± 0.00707 E-score |
| ATCCGATC | 0.213 ± 0.0309 E-score |
| ACCCGGCT | 0.202 ± 0.0126 E-score |
| CTGGATAC | 0.222 ± 0.0101 E-score |
| CGGACACG | 0.373 ± 0.0179 E-score |
| ATGGGATC | 0.185 ± 0.00496 E-score |
| CCTTGACC | 0.172 ± 0.00687 E-score |
| CCGGTGCG | 0.179 ± 0.0475 E-score |
| AAAGGGTG | 0.317 ± 0.00321 E-score |
| TACACAGA | 0.152 ± 0.0583 E-score |
| GGTGGGTA | 0.165 ± 0.0261 E-score |
| CAGTATCA | 0.2 ± 0.0287 E-score |
| AGACCCTA | 0.195 ± 0.0142 E-score |

| Sequence | binding signal |
| --- | --- |
| CACGGGTA | 0.291 ± 0.0126 E-score |
| AAGTACCC | 0.2054 ± 0.000912 E-score |
| ACACCGGT | 0.481 ± 0.00684 E-score |
| TGACGACA | 0.212 ± 0.00725 E-score |
| GTACACTA | 0.432 ± 0.0136 E-score |
| ACACTCTC | 0.3915 ± 0.00342 E-score |
| GTAGTACA | 0.277 ± 0.0241 E-score |
| CCCCGCGG | 0.193 ± 0.0298 E-score |
| GTATGACA | 0.257 ± 0.00319 E-score |
| AAAGTGTG | 0.184 ± 0.0165 E-score |
| CATTACTC | 0.173 ± 0.0527 E-score |
| TCAGGGGA | 0.165 ± 0.0187 E-score |
| ACACGACC | 0.4169 ± 0.00152 E-score |
| AGCCGGTG | 0.282 ± 0.011 E-score |
| ACACCTAC | 0.4555 ± 0.00215 E-score |
| ACTCTACA | 0.296 ± 0.00689 E-score |
| CGTGTCTC | 0.338 ± 0.00573 E-score |
| ACCAGAGT | 0.16 ± 0.0333 E-score |
| GAGCACCC | 0.283 ± 0.0502 E-score |
| CAAACACC | 0.4485 ± 0.00209 E-score |
| CACCTGCG | 0.26 ± 0.0138 E-score |
| CACGGCCG | 0.188 ± 0.00306 E-score |
| CGGTGCTA | 0.2 ± 0.00414 E-score |

| Sequence | binding signal |
| --- | --- |
| CCGTGGTA | 0.166 ± 0.0401 E-score |
| GTGAACAC | 0.4118 ± 0.00099 E-score |
| ATTCCGTG | 0.2 ± 0.0598 E-score |
| AGTGTTCG | 0.369 ± 0.0134 E-score |
| AAGACACG | 0.35 ± 0.00553 E-score |
| ACACTGAG | 0.354 ± 0.00682 E-score |
| CCCGTGAC | 0.155 ± 0.00256 E-score |
| CACCCCGG | 0.338 ± 0.0167 E-score |
| CAAACACG | 0.32 ± 0.0109 E-score |
| CAATAGGG | 0.2 ± 0.0026 E-score |
| CGCCACCC | 0.19 ± 0.0435 E-score |
| ATACTCTC | 0.158 ± 0.0315 E-score |
| ACACAATG | 0.164 ± 0.079 E-score |
| ACCCCTTA | 0.228 ± 0.014 E-score |
| GGGGTTAA | 0.198 ± 0.00273 E-score |
| CCGAACAC | 0.4236 ± 0.00158 E-score |
| CGTGGTGC | 0.187 ± 0.0118 E-score |
| ATGGTGTG | 0.405 ± 0.0177 E-score |
| GGCGAACA | 0.198 ± 0.0404 E-score |
| ATGGACAC | 0.419 ± 0.00799 E-score |
| CAGAACAC | 0.3812 ± 0.000905 E-score |
